Inconclusive results are not listed. A call without a number means that no potency is given here. Unmarked numbers belong to inactive results. Calls of active or inactive are those of the source. Calls come from the whole dose curve; as a rule, active = well fitted inhibition curve with a large enough effect; inconclusive = small, poorly fitted or top-dose-only effect; inactive = flat fitted curve, though single readings scatter. *1 amine or outer side, *2 acyl side, *3 side chain or, on linkers, in order; H or OH if unused. Where a SMILES comes first, the peptide text is derived from it. [ ]: non-standard residue; d: D form. The star is where a group is joined. ξ: configuration not given here. X9 = CCC(C)(N*)C(=O)C1CC[C@@H](C(=O)N[C@@H](Cc2ccccc2)C(=O)NCC(=O)O)N1; X8 = O=C([C@@H]1CC(O)CN1[*:1])[*:2]; aIle = CC[C@@H](C)[C@H](N)C(=O)O; Thr(3ξ) = CC(O)[C@H](N)C(=O)O; ξIva = CCC(C)(N)C(=O)O; Aib = CC(C)(N)C(=O)O
Tests used:
[1] = target: Calcium and integrin-binding protein 1 (Homo sapiens) (UniProt Q99828); assay: Primary qHTS for Identification of Calcium Integrin Binding Protein 1 (CIB1) Competitor (AID 1508620); conditions: CIB1-GST / FITC-alphaIIb peptide fluorescence polarization; series mostly up to 57.7 µM;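 note: GST tagged CIB1 binding a fluorescein labelled alphaIIb integrin peptide tracer; top concentration of the series differs between compounds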
How it was run: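 CIB1-GST (1 uM final) and compound incubated 15 min at room temperature before adding FITC-alphaIIb peptide tracer (100 nM final). Competition for binding read by fluorescence polarization (ex 480, em 540) after another 15 min at room temperature.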

[2] = Primary qHTS for inhibitors of nuclear receptor binding SET domain protein 2 (NSD2) in an isogenic RCH-ACV NSD2 p.E1099K mutant (9B) (AID 1645876); conditions: RCH-ACV (leukaemia line) NSD2 E1099K (9B) viability, CellTiter-Glo, 72 h; series mostly up to 44.9 µM; note: nearly all actives have a fitted effect of over 70% in size

Sequence of Calcium and integrin-binding protein 1 (Homo sapiens) (Q99828 whole entry, looked up): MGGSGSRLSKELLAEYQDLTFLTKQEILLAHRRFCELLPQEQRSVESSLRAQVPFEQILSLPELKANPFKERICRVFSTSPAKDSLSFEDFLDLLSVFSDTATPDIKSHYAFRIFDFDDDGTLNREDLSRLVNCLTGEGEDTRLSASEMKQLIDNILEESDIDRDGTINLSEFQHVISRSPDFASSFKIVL

Work on CC[C@@H](C)[C@H](NC(=O)C(C)(C)NC(=O)[C@H](CCC(N)=O)NC(=O)C(C)(CC)NC(=O)[C@H](Cc1c[nH]c2ccccc12)NC(C)=O)C(=O)N[C@H](C(=O)NC(C)(C)C(=O)N[C@@H](CC(C)C)C(=O)NC(C)(C)C(=O)N1CCC[C@H]1C(=O)N[C@@H](CCC(N)=O)C(=O)NC(C)(C)C(=O)N1CC(O)C[C@H]1C(=O)NC(C)(CC)C(=O)C1CC[C@@H](C(=O)N[C@@H](Cc2ccccc2)C(=O)NCC(=O)O)N1)C(C)O (stereo not given in full) (Ac-W[ξIva]Q[Aib][aIle][Thr(3ξ)][Aib]L[Aib]PQ[Aib][X8]-X9) yielded an activity change, negative = inhibition [1] of 3.33% [at 12.4 µM] and an activity change, negative = viability loss [2] of -38.6% [at 4.96 µM].

In the case of CCC(C)C(=O)O[C@H]1[C@@H](O[C@H]2O[C@H](CO)[C@@H](O)[C@H](O)[C@H]2O)O[C@H](CO)[C@@H](O)[C@@H]1O (stereo not given in full), the Potency [1] is reported as “inactive” and the Potency [2] is reported as “inactive”.

For CC[C@@H]1[C@H]2CCCCN3C(=O)C[C@H]([C@@H]4[C@H]1OC(=O)[C@H]4C)[C@@H]23, the Potency [1] was “inactive” and the Potency [2] was “inactive”.

Work on CC1(C)CC[C@]2(C(=O)O)CC[C@]3(C)C(=CCC4[C@@]5(C)CC[C@H](O[C@@H]6O[C@H](C(=O)O)[C@@H](O)[C@H](O[C@@H]7O[C@H](CO)[C@H](O)[C@H](O)[C@H]7O)[C@H]6O[C@@H]6O[C@H](CO)[C@@H](O)[C@H](O)[C@H]6O)C(C)(C)C5CC[C@]43C)[C@@H]2C1 (stereo not given in full) yielded an activity change, negative = inhibition [1] of 10.7% [at 12.4 µM] and an activity change, negative = viability loss [2] of -9.66% [at 4.96 µM].

For CCC/C=C/C=C/C1CC(O)C(O)C(=O)C1CO (stereo not given), the Potency [1] was “inactive” and the Potency [2] was “inactive”.
